# Compounds with a hit are over-represented: about 2.8% of the library has one in this group of screens.
# PI5P4K alpha inh = PI5P4K alpha (human) kinase inhibition; AID 652105; max response, %; P48426; 330,000 tested, 1.2% active; PI5P4Kalpha enzyme, ADP-Glo luminescence, 60 min; stronger effect = lower value; active = max response of -50% or lower; inconclusive = between -30% and -50%; inactive = -30% or higher; also: value at the top dose of about 77 µM; % is scaled to controls: 0 for no effect and ±100 for the full control effect
#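 ADP-Glo luminescence end-point read after a 60 min room-temperature kinase reaction of PI5P4Kalpha plus substrate, initiated with ATP at 5 microM final. Buffer: 0.038 M HEPES pH 7.4, EGTA, 0.1% CHAPS, 5% DMSO.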
# POLI inh = inhibitors of human DNA polymerase iota. Q9UNA4. Pol iota fluorescent replication assay, 10 min. Potency, µM (doses to about 115 µM), inactives show at the highest dose activity, negative = inhibition, most hits filed as inhibitors. 390,000 tested, 1% active; also: potency is read from the fitted curve at half-maximal effect
#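 Pol iota at 10 nM preincubated 15 min with compounds at room temperature; reaction started with fluorescent substrate, 50 nM final. Fluorescence read kinetically at 0 and 10 min; buffer-only wells as negative control.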
# Pol kappa inh-1 = DNA polymerase kappa (human) inhibition | AID 588579 | Potency, µM (highest dose often 107 µM), without a hit: at the highest dose activity, negative = inhibition, actives largely listed as inhibitors | 400,000 tested, 0.53% active | purified Pol kappa, fluorescent DNA synthesis assay, 10 min | Q9UBT6; also: potency is read from the fitted curve at half-maximal effect; % is scaled to controls: 0 for no effect and ±100 for the full control effect
#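 Kinetic fluorescence screen: compound preincubated 15 min RT with 10 nM enzyme; 50 nM substrate (final) initiates; reads at 0/10 min.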
# Pol beta inh = DNA polymerase beta (human) inhibition | P06746 | Pol beta primer extension/strand displacement, fluorescence kinetic | Potency, µM (highest dose often 114 µM), inactives show at the top dose activity change, negative = inhibition, actives largely listed as inhibitors | 340,000 tested, 1.3% active; also: potency is read from the fitted curve at half-maximal effect; % is scaled to controls: 0 for no effect and ±100 for the full control effect
#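 Enzyme-only controls used 10 nM Pol beta; buffer lacking enzyme served as negative control. Compound preincubated 15 min, then 50 nM substrate added; 0 and 10 min reads at room temperature.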
# Pol eta inh-1 = DNA polymerase eta (human) inhibition. 390,000 tested, 1.2% active. Potency, µM (top dose mostly 114 µM), inactives show at the top dose activity change, negative = inhibition, usual class: inhibitors. Q9Y253. recombinant Pol eta, fluorescent DNA replication assay; also: potency is read from the fitted curve at half-maximal effect; % is scaled to controls: 0 for no effect and ±100 for the full control effect
# Target sequence (Q9Y253 whole entry, looked up): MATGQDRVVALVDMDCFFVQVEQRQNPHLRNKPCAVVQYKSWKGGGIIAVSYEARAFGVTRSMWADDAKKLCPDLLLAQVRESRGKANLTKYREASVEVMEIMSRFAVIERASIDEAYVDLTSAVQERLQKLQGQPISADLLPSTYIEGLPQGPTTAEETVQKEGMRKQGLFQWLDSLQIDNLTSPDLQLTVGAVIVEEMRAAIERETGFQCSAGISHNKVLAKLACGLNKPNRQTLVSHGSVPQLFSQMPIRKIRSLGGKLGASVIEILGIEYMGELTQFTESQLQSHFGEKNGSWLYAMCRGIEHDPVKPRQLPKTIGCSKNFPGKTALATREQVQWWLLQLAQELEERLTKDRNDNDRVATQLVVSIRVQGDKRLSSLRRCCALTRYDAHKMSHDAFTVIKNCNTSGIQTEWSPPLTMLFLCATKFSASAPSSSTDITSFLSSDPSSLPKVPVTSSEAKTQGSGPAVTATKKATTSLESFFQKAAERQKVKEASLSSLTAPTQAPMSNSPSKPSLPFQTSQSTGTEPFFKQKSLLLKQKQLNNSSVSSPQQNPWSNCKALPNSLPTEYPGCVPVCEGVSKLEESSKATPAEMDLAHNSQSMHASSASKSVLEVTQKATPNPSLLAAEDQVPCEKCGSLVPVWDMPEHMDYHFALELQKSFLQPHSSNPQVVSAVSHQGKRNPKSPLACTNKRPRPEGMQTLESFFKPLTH
#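 Pol eta at 10 nM preincubated with compounds 15 min at room temperature; reaction started with fluorescent substrate (50 nM final) and read kinetically at 0 and 10 min.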
# PI4K2A block = PI4K2A (human) kinase inhibition | 420,000 tested, 0.13% active | Q9BTU6 | activity change, negative = inhibition, % at 76.9 µM | purified PI4K2A, ADP-Glo luminescence, 1 h; stronger effect = lower value; in the data active = activity change below about -50%; inconclusive = mostly about -30% to -49%;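 also: -100% = wells without enzyme as full effect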
#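 PI4K2A activity was measured by ADP-Glo luminescence: enzyme (4 ug/mL stock) and phosphatidylinositol (1.2 mM stock) in Tris pH 7.5/MgCl2/EGTA/Triton X-100 buffer were reacted with ATP (300 microM stock) for one hour at ambient temperature.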
# Pol kappa inh-2 = confirmation of human DNA polymerase kappa inhibitors; Potency, µM, usual class: inhibitors; 920 tested, 76% active; purified Pol-kappa, fluorescent strand-displacement substrate; shares compounds with Pol eta inh-1; also: potency is read from the fitted curve at half-maximal effect
# Pol eta inh-2 = Pol eta (human) inhibition, cherry-pick confirmation. shares compounds with Pol eta inh-1. Pol eta primer extension, TAMRA/BHQ fluorescence, 10 min. Potency, µM, actives largely listed as inhibitors. 2,600 tested, 64% active. AID 720502; also: potency is read from the fitted curve at half-maximal effect
# Starred values were filed as active, the others as inactive; ? = inconclusive; . = not tested or not shown; [ ] = remark or other dose. Unless noted, calls follow the shape of the dose curve; as a rule, active = well fitted inhibition curve with a large enough effect; inconclusive = small, poorly fitted or top-dose-only effect, or another doubt; inactive = no such curve, though single readings can be large or run the other way.
SMILES,PI5P4K alpha inh,POLI inh,Pol kappa inh-1,Pol beta inh,Pol eta inh-1,PI4K2A block,Pol eta inh-2,others
CCOc1ccc(NC(=O)CCc2c(C)nc3c4c(C)cc(C)nc4nn3c2C)cc1,.,29%,10%,51%,-5%,-5,.,
Cc1ccc2c(c1)-c1c(cnn1CC(=O)NCCc1ccc(O)cc1)CO2,.,.,.,.,.,2,.,
CC(=O)Nc1c(O)nc(SCC(=O)Nc2nnc(SCc3ccccc3)s2)[nH]c1=O,?,25µM*,?,-24%,35µM*,-3,?,
COC(=O)[C@]12C[C@H](CC(=O)NCc3ccc(OC)c(OC)c3)C(=O)N(Cc3ccc(Cl)cc3Cl)C1=C[C@H](C(C)(C)C)O[C@@H]2C,.,.,.,.,.,0,.,
CN(Cc1ccccc1)C(=O)c1cc2c(s1)-c1ccc(Cl)cc1SC2,.,35%,0%,8%,-25%,-5,.,
CC1Cc2ccccc2N1S(=O)(=O)c1nnc(NC(=O)c2ccccc2Br)s1 (stereo not drawn),.,34%,5%,-13%,?,-1,?,
Cc1c(Cl)cnc(NC(=O)COC(=O)[C@@H](NC(=O)c2ccco2)C(C)C)c1Cl,?,?,-17%,.,50µM*,-13,?,Pol kappa inh-2=?
N#Cc1c(/N=C/c2ccc(-c3ccc(C(=O)O)c(Cl)c3)o2)sc2c1CCCC2,-14,-20%,-33%,.,22µM*,8,?,
COc1cc(/C=C2\C(=N)N3N=C(S(C)(=O)=O)SC3=NC2=O)ccc1OCCOc1ccc(C)cc1,?,?,3%[60.1 µM],-29%,?,-4,?,Pol kappa inh-2=27*
Cc1ccccc1N/N=C/c1sc(=O)n(Cc2cccc(C(=O)O)c2)c1Cl,?,?,-42%,?,?,-6,?,
CCOC(=O)C1=C(C)N=c2sc(=Cc3ccc(OCC(=O)O)cc3)c(=O)n2C1c1ccc(SC)cc1 (stereo not drawn),-18,.,.,.,.,-22,.,
COc1ccc(N(CC(=O)NCCSCc2ccco2)S(=O)(=O)c2ccccc2)cc1,0,38%,-7%,-11%,-3%,3,.,
CC(=O)Nc1ccc(OCC(O)CN2CCN(c3cc(Cl)ccc3C)CC2)cc1 (stereo not drawn),.,7%,0%,6%,-10%,1,.,
CC(=O)N1N=C(c2ccc(C)cc2)CC1c1ccco1 (stereo not drawn),-3,31%,-2%,31%,-17%,2,.,
COC(=O)C(C)N1C(=O)S/C(=C\c2ccc(-c3ccc(C(=O)O)cc3C)o2)C1=O (stereo not drawn),?,?,32µM*,40µM*,10µM*,-5,43*,
O=C(O)c1ccc(/C=C/c2nc3ccccc3c(=O)[nH]2)cc1,1,?,-17%,1%,2%,-2,.,
CCc1ccc(N=C2NC(=O)/C(=C/c3ccc(OCC(=O)O)cc3)S2)cc1,?,?,?,40µM*,45µM*,-5,.,Pol kappa inh-2=?
O=C(O)Cn1c(O)c(C2=c3ccccc3=NC2=O)sc1=O,-27,?,-5%,?,?,-1,.,
CC(c1ccccc1)N1C(=O)c2ccc(C(=O)Nc3ccc(Br)cc3C(=O)O)cc2C1=O (stereo not drawn),-57*,-13%,-8%,14%,50µM*,0,76*,
CC(C)C(NC(=O)/C(=C\c1ccco1)NC(=O)c1ccco1)C(=O)O (stereo not drawn),-1,-2%,?,22µM*,20µM*,-4,.,Pol kappa inh-2=?
CC(=O)Nc1nc(-c2ccccc2)cc(-c2ccco2)c1C#N,1,11%,-3%,.,-4%,6,.,
O=C(O)c1ccc2c(c1)C(=O)N(c1cccc(C(=O)/C=C/c3ccccc3)c1)C2=O,-13,?,-12%,48%,32µM*,-3,60*,
CCOCCCNC(=O)c1c[nH]c2ccc(S(=O)(=O)Nc3cccc(Cl)c3C)cc2c1=O,.,?,?,28µM*,32µM*,-1,85*,Pol kappa inh-2=21*
CC1=NOC(=O)/C1=C\c1ccc(-c2cc(Cl)ccc2Cl)o1,-23,-11%,-18%,-2%,-21%,-8,.,
